Results filed as inconclusive are left out. Active and inactive are the calls of the source. Rule for the calls, unless noted: active = hit-call score of the fitted dose curve at least 0.9, where 1 is the maximum; inconclusive = response in the unintended direction; inactive = score below 0.9.

From PubChem BioAssay (EPA / NIEHS) come the findings set out here.

Test [1] can be described thus: TOX21_p53_BLA_p2_viability: Viability Assessment in the Tox21 HCT-116 p53 Agonism Beta-lactamase Assay, Phase 2 (AID 2283591).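 Note: compound exposure lasted 16 h at 37 °C; actives lower the ATP signal meaning cytotoxicity.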 Put shortly:
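Cytotoxicity readout: CellTiter-Glo ATP luminescence, 30 min at room temperature, after the beta-lactamase read. Cells were HCT116 exposed 16 h at 37C to compounds pin-transferred at 217-fold dilution from DMSO stocks.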

A short description of test [2]: TOX21_p53_BLA_p3_viability: Viability Assessment in the Tox21 HCT-116 p53 Agonism Beta-lactamase Assay, Phase 3 (AID 2283593).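 Note: cells exposed to compound for 16 h before reading.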 Put shortly:
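Cellular ATP was quantified by CellTiter-Glo luminescence, read after 30 min at room temperature. Beforehand, HCT116 cells (4000/well) received compound 5 h post-seeding, 217-fold diluted from DMSO, then incubated 16 h at 37C.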

For test [3], the target named is Cellular tumor antigen p53 (Homo sapiens) (UniProt P04637). Kind of test: TOX21_p53_BLA_p3_ratio: Tox21 HCT-116 p53 Agonism Beta-lactamase Assay, Ratio, Phase 3 (AID 2283596). An outline of the steps: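 Cells were seeded at 4000/well, rested 5 h at 37C, then dosed with DMSO compound solutions (217-fold dilution) for 16 h. CCF4-AM substrate was loaded for 2 h at room temperature, and the 460/530 nm emission ratio was fitted for gain of signal versus DMSO.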
Chain of Cellular tumor antigen p53 (Homo sapiens) (P04637 whole entry, looked up): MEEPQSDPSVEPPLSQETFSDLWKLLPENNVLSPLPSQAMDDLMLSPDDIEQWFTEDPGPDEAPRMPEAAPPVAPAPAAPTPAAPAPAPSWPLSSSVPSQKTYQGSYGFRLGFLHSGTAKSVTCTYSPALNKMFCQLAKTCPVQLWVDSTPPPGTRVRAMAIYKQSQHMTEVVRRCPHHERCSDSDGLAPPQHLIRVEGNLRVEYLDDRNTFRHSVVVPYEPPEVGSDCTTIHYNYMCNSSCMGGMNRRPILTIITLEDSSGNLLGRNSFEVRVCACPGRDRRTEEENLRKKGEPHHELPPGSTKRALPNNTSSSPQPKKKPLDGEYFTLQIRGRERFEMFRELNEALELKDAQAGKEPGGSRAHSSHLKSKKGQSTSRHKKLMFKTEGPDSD

Test [4] shares this target. Kind of test: TOX21_p53_BLA_p4_ratio: Tox21 HCT-116 p53 Agonism Beta-lactamase Assay, Ratio, Phase 4 (AID 2283601). An outline of the steps: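 Signal is the blue/green (460nm/530nm) ratio of cleaved versus uncleaved CCF4-AM substrate, read after 2 h substrate loading. Cells were HCT116 carrying the p53-responsive beta-lactamase reporter, dosed 16 h at 37C, 5% CO2; CellTiter-Glo measured in parallel.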

For test [5] the target is unchanged. Kind of test: TOX21_p53_BLA_p5_ratio: Tox21 HCT-116 p53 Agonism Beta-lactamase Assay, Ratio, Phase 5 (AID 2283599). Put shortly:
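Beta-lactamase reporter ratio (blue 460 nm over green 530 nm, 405 nm excitation) after 2 h CCF4-AM loading, in HCT-116 cells exposed 16 h at 37 C to compounds pinned at 217-fold dilution. Increases relative to DMSO baseline scored.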

The nature of test [6]: TOX21_p53_BLA_p4_viability: Viability Assessment in the Tox21 HCT-116 p53 Agonism Beta-lactamase Assay, Phase 4 (AID 2283597).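 Note: hits lower the luminescence signal meaning cytotoxicity.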 An outline of the steps:
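Readout: ATP luminescence (CellTiter-Glo), measured 30 min after reagent addition at RT. The reagent followed a 2 h CCF4-AM incubation, and the cells had been exposed to compound for 16 h at 37C.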

Test [7] is described as follows: TOX21_p53_BLA_p5_viability: Viability Assessment in the Tox21 HCT-116 p53 Agonism Beta-lactamase Assay, Phase 5 (AID 2283600). Put shortly: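 Workflow: seed 4000 cells per well, wait 5 h, add compounds (DMSO, 217-fold dilution), incubate 16 h, load CCF4-AM 2 h, add CellTiter-Glo, read luminescence after 30 min.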
A short description of test [8]: CCTE_Harrill_HTTr_Viability_MCF7: CCTE's 6-hour Cell Viability Assessment for the High-Throughput Transcriptomics (HTTr) Platform, in MCF-7 cells cultured in DMEM + 10% fetal bovine serum, Harrill Lab (AID 2284010; active = hit-call score of the fitted dose curve at least 0.9, where 1 is the maximum; inactive = score below 0.9). An outline of the steps: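 Eight-point concentration series, six-hour exposure. Propidium iodide exclusion imaged to assess membrane integrity as a cytotoxicity readout; bidirectional fitting was done with DMSO as negative control and activity baseline.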

Test [9] is described as follows: CCTE_Harrill_HTTr_Apoptosis_MCF7: CCTE's 6-hour Apoptosis Assessment for the High-Throughput Transcriptomics (HTTr) Platform, in MCF-7 cells cultured in DMEM + 10% fetal bovine serum, Harrill Lab (AID 2284011; active = hit-call score of the fitted dose curve at least 0.9, where 1 is the maximum; inactive = score below 0.9). An outline of the steps: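 MCF-7 (DMEM + 10% FBS), 384-well; 8-pt dilution series, 6 h chemical exposure; caspase-3/7 activation via CellEvent Caspase 3/7 Green, HCI; bidirectional fit vs DMSO.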

Consider `CC1CC(=O)NN=C1c1ccc(NCC(C)(C)NCC(O)COc2cc(Cl)ccc2C#N)cc1` (stereo not given), for which the call in test [1], in test [2], in test [3] and in test [4] was inactive.

Consider `C=CCN1CCCC1CNC(=O)c1cc(S(N)(=O)=O)cc(OC)c1OC` (stereo not given), for which the compound was called inactive in test [1], in test [2], in test [3], in test [5] and in test [4].

Take `c1ccc(CC2=NCCN2)cc1`: the outcome in [1], in test [2], in test [6] and in [5] was inactive.

For `C1CCCC1`, the result in test [1], in test [2], in test [3], in [5], in [7] and in test [4] was inactive.

On to `COC(OC)OC`, for which the call in [1], in test [2], in [3] and in test [4] was inactive.

Consider `[O]=[Mo](=[O])=[O]`, for which the outcome in [1], in test [2], in [3] and in test [7] was inactive.

As to `Cc1cccc2nccnc12`, the result in [1], in test [2], in [3], in test [5] and in test [4] was inactive.

As for `C[n+]1ccccc1/C=N/O`, the outcome in [1], in [2], in test [3] and in [7] was inactive.

`NC1CCN(c2cccc(Cl)n2)CC1`: the call in test [1], in [2], in test [3], in test [5], in test [7] and in [4] was inactive.

In the case of `CN(C)CCOC1=Cc2ccccc2Sc2ccc(Cl)cc21`, the compound was called inactive in test [1] and in test [2]. In test [6], the AC50 was 35.4 µM (active).

Consider `CC(C)=CCCC(C)=CC=NO`, for which the outcome in test [1], in [2] and in [6] was inactive.

Turning to `CC(N)C(=O)OC(C)(C)Cc1ccc(Cl)cc1` (stereo not given), the result in [1], in test [2], in [3], in test [7] and in test [4] was inactive.

As to `CCCCCCc1ccc(-c2ccc(C#N)cc2)cc1`, the outcome in test [1], in test [2] and in test [6] was inactive.

With `NC(Cc1ccc(Cl)cc1)C(=O)O` (stereo not given), the outcome in test [1], in [2], in test [3] and in test [4] was inactive.

With `Nc1cc(S(=O)(=O)O)ccc1S(=O)(=O)O`, the result in test [1], in test [2] and in test [6] was inactive.

Turning to `NC(=O)CCCCC1CCSS1` (stereo not given), the result in [1], in [2], in [6] and in [5] was inactive.

In the case of `Nc1c(CC(=O)O)cccc1C(=O)c1ccc(Br)cc1`, the call in [1], in test [2], in [3], in test [4], in [8] and in test [9] was inactive.

`CN(C)c1cc(NC(=O)CNC(C)(C)C)c(O)c2c1C[C@H]1C[C@H]3[C@H](N(C)C)C(=O)C(C(N)=O)=C(O)[C@@]3(O)C(=O)C1=C2O`: the compound was called inactive in test [1], in [2] and in test [6].

Regarding `NC[C@H]1O[C@H](O[C@H]2[C@H](O)[C@@H](O[C@H]3O[C@H](CO)[C@@H](O)[C@H](N)[C@H]3O)[C@H](N)C[C@@H]2N)[C@H](N)C[C@@H]1O`, the compound was called inactive in [1], in [2], in test [3], in [5] and in [4].

On to `COC(=O)[C@H]1[C@H]2C[C@@H]3c4[nH]c5cc(OC)ccc5c4CCN3C[C@H]2C[C@H](OC)[C@@H]1OC`, for which the result in test [1], in [2], in test [6] and in test [5] was inactive.
